Experimental data: PubChem BioAssay AID1619 (SRMLSC, 2009)
The whole screen tested about 220,000 compounds, of which about 830 (0.38%) were called active. Not all results are given here. Entries with a potency or affinity are not part of this list. Unmarked numbers belong to inactive results.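 How the source made its calls: active means compound inhibiting the enzyme by more than half at any dose during confirmatory dose-response retesting; inconclusive means strong single-dose inhibitors picked by rank but not retested; inactive means the rest.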

Target: Leucine aminopeptidase (Plasmodium falciparum (isolate 3D7)) (UniProt Q8IL11)
Sequence (Q8IL11 whole entry, looked up): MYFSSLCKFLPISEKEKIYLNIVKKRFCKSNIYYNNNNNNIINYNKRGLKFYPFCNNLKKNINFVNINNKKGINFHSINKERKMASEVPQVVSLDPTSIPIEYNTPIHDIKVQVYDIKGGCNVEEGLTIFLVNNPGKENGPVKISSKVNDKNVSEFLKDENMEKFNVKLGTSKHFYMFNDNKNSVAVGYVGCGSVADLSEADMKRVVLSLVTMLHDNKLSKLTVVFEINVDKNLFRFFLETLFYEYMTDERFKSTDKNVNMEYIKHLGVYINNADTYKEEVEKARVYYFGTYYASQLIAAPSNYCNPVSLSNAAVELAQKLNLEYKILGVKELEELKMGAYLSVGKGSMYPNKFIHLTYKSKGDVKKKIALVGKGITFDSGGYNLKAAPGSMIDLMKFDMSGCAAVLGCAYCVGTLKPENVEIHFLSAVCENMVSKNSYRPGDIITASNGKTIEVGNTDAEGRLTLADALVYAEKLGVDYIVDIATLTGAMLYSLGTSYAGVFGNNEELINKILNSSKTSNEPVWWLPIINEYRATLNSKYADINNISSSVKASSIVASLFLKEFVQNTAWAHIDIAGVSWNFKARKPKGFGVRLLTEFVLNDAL
Test: P. falciparum M17LAP inhibitors, primary screen, biochemical, fluorogenic H-Leu-NHMec substrate, 1536-well (AID 1619);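 further: plate controls were full reaction with DMSO carrier for no effect and no enzyme background for full effect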
Conditions: recombinant M17LAP, H-Leu-NHMec fluorogenic kinetic assay; at 30 µM; hits give high values

Row | Compound | inhibition [%]
1 | CC(C)CCn1nnnc1C(c1ccc(N(C)C)cc1)N1CCN(C(=O)c2ccco2)CC1 (stereo not given) | 8.08
2 | COC(=O)c1cc(C)sc1NC(=O)C1CC=CCC1C(=O)O (stereo not given) | 36.3
3 | O=C(NNC(=O)C1CC1c1ccccc1)Nc1cccc(Cl)c1 (stereo not given) | -2.69
4 | CC1=C(C)CC(C(=O)NNC(=O)c2cccc(Cl)c2)C(C(=O)O)C1 (stereo not given) | 27.5
5 | O=C(O)c1ccc(NC(=O)C2CC=CCC2C(=O)O)cc1 (stereo not given) | 2.25
6 | O=C(O)C1CC=CCC1C(=O)NNc1ccccc1 (stereo not given) | 1.11
7 | O=C(O)C1CC=CCC1C(=O)Nc1cccnc1 (stereo not given) | 20.5
8 | COC(=O)c1cc(NC(=O)C2CC2)cc(C(=O)OC)c1 | 4.68
9 | O=C(CCSc1ccccc1)NC1CCCCCC1 | 2.59
10 | COc1ccc(C(=O)NCCCCCC(=O)N/N=C/c2ccco2)cc1OC | -1.79
11 | C=CCn1c(-c2ccc(OC)c(OC)c2)n[nH]c1=S | 13.8
12 | COc1ccc(S(=O)(=O)Nc2ccc3c(c2)OCO3)cc1 | -4.98
13 | COc1ccccc1NC(=S)NCCSc1ccc(Cl)cc1 | -3.97
14 | O=C(Nc1nccs1)c1ccc(S(=O)(=O)N2CCOCC2)cc1 | 7.17
15 | CCCC1=C(C(=O)OCC)C(c2ccncc2)n2ncnc2N1 (stereo not given) | 5.84
16 | CC1=CC(C#N)(C#N)C(C#N)(C#N)C(c2ccccc2)N1 (stereo not given) | -40.9
17 | O=C(O)C1C2C=CC(C2)C1C(=O)Nc1cccc(F)c1 (stereo not given) | 23.1
18 | O=C(O)C1CCCCC1C(=O)Nc1nccs1 (stereo not given) | 15.9
19 | O=C(O)C1CC=CCC1C(=O)NCCc1ccccc1 (stereo not given) | 42
20 | O=C(O)C1CC=CCC1C(=O)Nc1cccc(C(=O)N2CCCCC2)c1 (stereo not given) | 40.8
21 | O=C(O)C1CC=CCC1C(=O)Nc1cccc([N+](=O)[O-])c1 (stereo not given) | 14.2
22 | O=C(O)C1CCCCC1C(=O)NCCc1cccc(Cl)c1 (stereo not given) | 75
23 | O=C(Nc1cccc([N+](=O)[O-])c1)C1C2CC/C=C\CCC21 (stereo not given) | 0.68
24 | O=C(Nc1nccs1)c1ccc(NC(=O)c2ccco2)cc1 | 9.18

Row | Compound | inhibition [%]
25 | O=C(Nc1nc(-c2ccccc2)cs1)C1c2ccccc2Oc2ccccc21 | 1.51
26 | Cc1ccc(Cn2c(=O)cc(C(=O)O)c3ccccc32)cc1 | -52.6
27 | CC(C)CC(=O)N1CCN(S(C)(=O)=O)CC1 | 9.33
28 | CCCc1cc(C(=O)N2CCN(S(=O)(=O)c3ccc(OC)c(OC)c3)CC2)cs1 | -3.16
29 | COc1ccc(Cl)cc1C(=O)N(Cc1nc(-c2cccc(C)c2)no1)C(C)C | -1.6
30 | CC(C)(C)c1ccc(C(=O)Nc2ccc(O)c3c(=O)cc(-c4cccc(Cl)c4)oc23)cc1 | 0.21
31 | Cc1nnc(-c2cnn(C)c2N)n1CCCN(C)C | -1.24
32 | Cc1ccccc1N1CCN(C(=O)CN2C(=O)c3ccccc3C2=O)CC1 | -9.93
33 | O=C(Nc1ccc2nsnc2c1)c1cccs1 | 6.9
34 | Cc1ccc(S(=O)(=O)Oc2ccccc2/C=N/Nc2ccc(C(=O)O)cc2)cc1 | 28
35 | CC(=O)CC(C)(C)Nc1nc2ccc([N+](=O)[O-])cc2o1 | 13.3
36 | COC(=O)c1ccc(C)c(NS(=O)(=O)c2ccc(C)c([N+](=O)[O-])c2)c1 | 1.7
37 | O=C1C2CCCN2C(c2ccc(F)cc2)N1c1nccs1 (stereo not given) | 0.99
38 | Cc1cccc(Oc2ccc(NC(=O)C3CC=CCC3C(=O)O)cc2)c1 (stereo not given) | 2.18
39 | Cc1cc(C)cc(Oc2ccc(NC(=O)C3CC=CCC3C(=O)O)cc2)c1 (stereo not given) | 5.05
40 | Cc1cccc(-n2c(CNC(=O)c3ccc(S(=O)(=O)N(C)C)cc3)nnc2SCC(=O)Nc2ccc(F)cc2)c1 | -5.07
41 | COc1cccc(CNc2nc3nc(C)cc(=O)n3[nH]2)c1 | -3.52
42 | CC(C)(C)c1ccc(OC(=O)CN2C(=O)C3C4CCC(C4)C3C2=O)cc1 (stereo not given) | -0.46
43 | CC(=O)Nc1cccc(C(=O)Nc2ccccc2C(=O)O)c1 | 4.74
44 | Cc1ccc(SCC(=O)Nc2ccccc2C(=O)O)cc1 | -12.3
45 | Cc1c(C(=O)O)cnc2c([N+](=O)[O-])cnn12 | 12.2
46 | CCOC(=O)c1cnc2c([N+](=O)[O-])cnn2c1C | 12.8
47 | O=C(O)c1cc2ncc(-c3[nH]ncc3[N+](=O)[O-])cn2n1 | 15.3
48 | Cc1cnc2c(C(=O)O)cnn2c1 | 13.5

Row | Compound | inhibition [%]
49 | Cc1ccc(NC(=O)/C(Cl)=C/c2ccccc2)cc1C | 0.91
50 | Cc1ccc(S(=O)(=O)N2CCN(c3ccc([N+](=O)[O-])c(NCCN4CCOCC4)c3)CC2)cc1 | 3.35
51 | CC(=O)Nc1nc(C)c(Oc2ccc(Cl)cc2Cl)c(=O)[nH]1 | 7.16
52 | O=C(O)C1C2CCC(O2)C1C(=O)NCc1ccc(Cl)cc1 (stereo not given) | 2.78
53 | Cc1sc(NC(=O)c2cc3ccccc3oc2=O)c(C(=O)OC(C)C)c1-c1ccccc1 | 5.06
54 | Cc1sc(NC(=O)C2C3CCC(O3)C2C(=O)O)nc1-c1ccc(CC(C)C)cc1 (stereo not given) | 6.67
55 | CC(C)OC(=O)c1cc(NC(=O)C2C3CCC(O3)C2C(=O)O)cc(C(=O)OC(C)C)c1 (stereo not given) | 2.91
56 | O=C(c1cccc(C(F)(F)F)c1)N1CCc2c([nH]c3ccccc23)C1C(F)(F)F (stereo not given) | -3.58
57 | Cc1cc(C)n(C2CC(=O)N(c3cccc(Cl)c3)C2=O)n1 (stereo not given) | 10.2
58 | CCOc1cc(/C=N/n2cnnc2)ccc1OS(=O)(=O)c1ccc(C)cc1 | -1.56
59 | O=C(NCCCN1CCCC1=O)c1cc(NS(=O)(=O)c2ccc(F)cc2)cc(NS(=O)(=O)c2ccc(F)cc2)c1 | 22.7
60 | Cc1cccc(NC(=O)CSc2ncnc3nc[nH]c23)c1 | 56.5
61 | Cc1cccc(NC(=O)CSc2ncnc3nc[nH]c23)c1C | 43.9
62 | O=C(CSc1ncnc2nc[nH]c12)Nc1ccc(Br)cc1Cl | 9.25
63 | O=C(CSc1ncnc2nc[nH]c12)Nc1ccccc1C(F)(F)F | 12
64 | O=C(O)COc1cccc(NC(=O)C2CCCO2)c1 (stereo not given) | 5.81
65 | C=CCn1c(O)c(N=Nc2nc3ccccc3c(=O)n2-c2ccccc2)c2ccccc21 | -2.79
66 | O=C(CCCO)N/N=C/c1ccccc1[N+](=O)[O-] | 8.09
67 | O=C(CSc1nc(O)c(-c2ccccc2)c(=O)[nH]1)N1CCOCC1 | 12.3
68 | CCOc1ccc(N2C(=O)C3Sc4[nH]c(=O)sc4C(c4ccc(OC)c(OC)c4)C3C2=O)cc1 (stereo not given) | -5.76
69 | Cc1ccc(C)c(NC(=O)C2CC3c4ccccc4C2c2ccccc23)c1 (stereo not given) | -1.72
70 | Cc1cc(NC(=O)C2CC=CCC2C(=O)O)no1 (stereo not given) | 41.7
71 | O=C(O)C1CC=CCC1C(=O)Nc1ccccc1C(=O)N1CCN(c2ccc(F)cc2)CC1 (stereo not given) | 23.1
72 | Cc1ccccc1NC(=O)C1CC(Cl)=CCC1C(=O)O (stereo not given) | 43.5

Row | Compound | inhibition [%]
73 | O=C(O)C1CC=C(Cl)CC1C(=O)NCc1ccccc1 (stereo not given) | 36.4
74 | Cc1ccc(N2CCN(C(=O)c3ccccc3NC(=O)C3CC=CCC3C(=O)O)CC2)cc1 (stereo not given) | 49.9
75 | O=C(NCCN1CCN(c2cccc(Cl)c2)CC1)C1CCCN(S(=O)(=O)c2cnc[nH]2)C1 (stereo not given) | -4.03
76 | NC(=O)CN1CCN(c2ccccc2F)CC1 | 4.96
77 | C/C(=N/NC(=O)c1cn(-c2cccc(C)n2)cn1)c1ccc(C)cc1 | -2.51
78 | CCOC(=O)c1ccc(-n2c(CN(CC)CC)nc3ccc([N+](=O)[O-])cc3c2=O)cc1 | 2.23
79 | Brc1cc2[nH]cnc2c2ccccc12 | 4.81
80 | Cn1c(N)c(C(=O)COc2ccc(C#N)cc2)c(=O)n(C)c1=O | 7.75
81 | O=c1c(N2CCOCC2)coc2ccccc12 | 9.22
82 | CCCCc1sc(-c2c(C#N)c(N)nc3c2CCCCC3)cc1[N+](=O)[O-] | 1.41
83 | O=C(CN1C(=O)C2C3C=CC(C4CC34)C2C1=O)NCc1ccco1 (stereo not given) | 1.4
84 | O=C(CN1C(=O)C2C3C=CC(C4CC34)C2C1=O)Nc1cccc2ncccc12 (stereo not given) | 6.24
85 | CCOc1ccc(-n2c(Cc3cc(=O)[nH]c(=O)[nH]3)nnc2SCc2cccnc2)cc1 | 6.43
86 | COc1ccc(N2CC(O)(c3ccc(C)cc3)[N+]3=C2CCCC3)cc1 (stereo not given) | 1.14
87 | CC(C)OC(=O)c1cc(C(=O)c2cc(Br)ccc2O)coc1=N | 0.53
88 | COC(=O)c1cc(C(=O)c2cc(Cl)ccc2O)coc1=N | 10.7
89 | COCCOC(=O)c1cc(C(=O)c2cc(Cl)ccc2O)coc1=N | 12.5
90 | CC(C)OC(=O)c1cc(C(=O)c2cc(Cl)ccc2O)coc1=N | -2.46
91 | Cn1c(CC(=O)c2ccc(Br)cc2)[n+](C)c2ccccc21 | 2.42
92 | Nc1nc(CSc2ncn[nH]2)nc(Nc2ccc(F)cc2)n1 | -4.26
93 | O=S(=O)(c1ccc2c(c1)OCCO2)N1CCC(n2nnc3cc(F)ccc32)CC1 | 4.13
94 | CC1(C)CC(=O)c2sc(NS(=O)(=O)c3ccc(F)cc3)nc2C1 | 48.1
95 | CC1(C)CC(=O)c2sc(NS(=O)(=O)c3ccc(Br)cc3)nc2C1 | 18.8
